Laboratory results from PubChem BioAssay (Tox21).
Inconclusive results are not listed. Activity calls are given as the source filed them. Unless noted, calls come from the whole dose curve; as a rule, active = well fitted curve in the direction sought with a large enough effect in the repeat runs; inconclusive = weak or mixed curves; inactive = no such curve, though single readings can be large; an effect the other way counts as inactive or inconclusive.

Experiments:
[1] = qHTS assay to identify small molecule antagonists of the glucocorticoid receptor (GR) signaling pathway - cell viability counter screen (AID 720693); note: nearly all actives have a fitted effect of over 55% in size; note: potency is the fitted concentration of half-maximal effect
[2] = qHTS assay for identifying genotoxic compounds that show differential cytotoxicity against isogenic chicken DT40 cell lines with known DNA damage response pathways - wild type cell line (AID 743012); note: nearly all actives have a fitted effect of over 60% in size; note: potency is the fitted concentration of half-maximal effect
How it was run: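 Viability by ATP luminescence (CellTiter-Glo, 30 min RT) after 40 h compound treatment at 37 C/5% CO2, using 300 parental DNA repair-proficient DT40 cells per well.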

[3] = qHTS assay to identify small molecule antagonists of the androgen receptor (AR) signaling pathway - cell viability counter screen (AID 743033; note: nearly all actives have a fitted effect of over 45% in size; note: potency is the fitted concentration of half-maximal effect)
[4] = qHTS assay to identify small molecule antagonists of the androgen receptor (AR) signaling pathway using the MDA cell line - cell viability counter screen (AID 743041; note: nearly all actives have a fitted effect of over 45% in size)
How it was run: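 Compound exposure lasted 16 h at 37C in MDA-kb2 AR-luc cells stimulated with R1881. Protease-based CellTiter-Fluor reagent was applied for the final 30 min and fluorescence measured.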

[5] = qHTS assay to identify small molecule antagonists of the thyroid receptor (TR) signaling pathway - cell viability counter screen (AID 743064); note: nearly all actives have a fitted effect of over 50% in size; note: potency is the fitted concentration of half-maximal effect
How it was run: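 Rat GH3 pituitary tumor cells stably expressing two TR response elements driving luciferase were plated, rested 4 h, then dosed with library compounds and T3 (1 nM final). After 23.5 h at 37 °C, CellTiter-Fluor was added for 30 min and fluorescence recorded.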

[6] = qHTS assay to identify small molecule antagonists of the thyroid receptor (TR) signaling pathway (AID 743065); note: nearly all actives have a fitted effect of over 55% in size; note: potency is the fitted concentration of half-maximal effect
How it was run: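 GH3.TRE-Luc rat pituitary cells (two TREs driving luciferase) were dosed with compound, then stimulated with 1 nM T3 (final) for 23.5 h at 37 C. ONE-Glo luminescence was the read-out, with CellTiter-Fluor fluorescence as the cytotoxicity counter-screen.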

[7] = system: thyroid hormone receptor (rat, GH3 cells); assay: qHTS assay to identify small molecule agonists of the thyroid receptor (TR) signaling pathway (AID 743066; calls by dose curve)
[8] = molecular target: Estrogen receptor (Homo sapiens) (UniProt P03372); assay: qHTS assay to identify small molecule antagonists of the estrogen receptor alpha (ER-alpha) signaling pathway (AID 743069; active = well fitted curve in the direction sought with a large enough effect in the signal ratio in the repeat runs, not every such curve was filed as active; the % refers to the signal ratio)
How it was run: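 In this cell-based reporter format, GripTite HEK293 cells harbouring ER-alpha-UAS-bla were grown overnight with 2% charcoal-stripped FBS, dosed with DMSO-dissolved compounds, then challenged with 17beta-estradiol. After 18 hr at 37C, beta-lactamase activity was detected by FRET fluorescence.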

[9] = qHTS assay to identify small molecule antagonists of the estrogen receptor alpha (ER-alpha) signaling pathway - cell viability counter screen (AID 743074; calls by dose curve; note: nearly all actives have a fitted effect of over 45% in size; note: potency is the fitted concentration of half-maximal effect)
[10] = molecular target: Estrogen receptor (Homo sapiens) (UniProt P03372); assay: qHTS assay to identify small molecule agonists of the estrogen receptor alpha (ER-alpha) signaling pathway (AID 743075; calls by dose curve)
[11] = molecular target: Estrogen receptor (Homo sapiens) (UniProt P03372); assay: qHTS assay to identify small molecule agonists of the estrogen receptor alpha (ER-alpha) signaling pathway using the BG1 cell line (AID 743079); note: nearly all actives have a fitted effect of over 20% in size; note: potency is the fitted concentration of half-maximal effect
[12] = qHTS assay to identify small molecule antagonists of the estrogen receptor alpha (ER-alpha) signaling pathway using the BG1 cell line (AID 743080; calls by dose curve;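 note: BG1 cells stimulated with 17beta-estradiol alongside compound; series mostly up to about 70 µM; nearly all actives have a fitted effect of over 25% in size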)
How it was run: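 Endogenous full-length ER-alpha in BG1-Luc-4E2 cells drives a stably integrated 4×ERE luciferase gene; compounds were tested against 17beta-estradiol over 21.5 h, with luminescence and multiplexed viability fluorescence recorded.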

[13] = qHTS assay to identify small molecule antagonists of the estrogen receptor alpha (ER-alpha) signaling pathway using the BG1 cell line - cell viability counter screen (AID 743081);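 note: compound given together with 17beta-estradiol as the ER stimulus; nearly all actives have a fitted effect of over 45% in size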; note: potency is the fitted concentration of half-maximal effect
[14] = molecular target: Aromatase (Homo sapiens) (UniProt P11511); assay: qHTS assay to identify aromatase inhibitors (AID 743083); note: nearly all actives have a fitted effect of over 55% in size; note: potency is the fitted concentration of half-maximal effect
[15] = qHTS assay to identify aromatase inhibitors - cell viability counter screen (AID 743084);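 note: cells stimulated with testosterone during compound exposure; nearly all actives have a fitted effect of over 55% in size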; note: potency is the fitted concentration of half-maximal effect
[16] = qHTS assay for identifying genotoxic compounds that show differential cytotoxicity against isogenic chicken DT40 cell lines with known DNA damage response pathways - Rad54/Ku70 mutant cell line (AID 743015); note: nearly all actives have a fitted effect of over 60% in size; note: potency is the fitted concentration of half-maximal effect
[17] = qHTS assay for identifying genotoxic compounds that show differential cytotoxicity against isogenic chicken DT40 cell lines with known DNA damage response pathways - Rev3 mutant cell line (AID 743014); note: nearly all actives have a fitted effect of over 55% in size; note: potency is the fitted concentration of half-maximal effect
[18] = molecular target: Androgen receptor (Homo sapiens) (UniProt P10275); assay: qHTS assay to identify small molecule agonists of the androgen receptor (AR) signaling pathway (AID 743036; active = well fitted activation curve with a large enough effect in the signal ratio in the repeat runs, with a control signal flat, not every such curve was filed as active; the % refers to the signal ratio)
How it was run: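 Quantitative HTS of the Tox21 10K library in HEK293 cells bearing a stably integrated UAS-controlled beta-lactamase reporter. Compound exposure lasted 16 h at 37C. Reporter activity was detected by FRET substrate fluorescence after 2 h at room temperature.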

[19] = molecular target: Androgen receptor (Homo sapiens) (UniProt P10275); assay: qHTS assay to identify small molecule agonists of the androgen receptor (AR) signaling pathway using the MDA cell line (AID 743040; note: nearly all actives have a fitted effect of over 20% in size)
How it was run: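 Testing was done with the MDA-kb2 AR-luc line, a human breast carcinoma stably transfected with MMTV-luciferase containing AR and GR response elements. Cells were exposed 16 h at 37C before ONE-Glo luminescence detection.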

[20] = molecular target: Androgen receptor (Homo sapiens) (UniProt P10275); assay: qHTS assay to identify small molecule antagonists of the androgen receptor (AR) signaling pathway using the MDA cell line (AID 743042; note: nearly all actives have a fitted effect of over 55% in size)
How it was run: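 MDA-kb2 breast carcinoma cells carrying MMTV-luciferase (AR/GR responsive) were co-treated with compounds and the agonist R1881 for 16 h at 37C. Inhibition read as ONE-Glo luminescence; CellTiter-Fluor fluorescence measured in parallel for cytotoxicity.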

Measured: Potency

Estrogen receptor (Homo sapiens), sequence (P03372 whole entry, looked up): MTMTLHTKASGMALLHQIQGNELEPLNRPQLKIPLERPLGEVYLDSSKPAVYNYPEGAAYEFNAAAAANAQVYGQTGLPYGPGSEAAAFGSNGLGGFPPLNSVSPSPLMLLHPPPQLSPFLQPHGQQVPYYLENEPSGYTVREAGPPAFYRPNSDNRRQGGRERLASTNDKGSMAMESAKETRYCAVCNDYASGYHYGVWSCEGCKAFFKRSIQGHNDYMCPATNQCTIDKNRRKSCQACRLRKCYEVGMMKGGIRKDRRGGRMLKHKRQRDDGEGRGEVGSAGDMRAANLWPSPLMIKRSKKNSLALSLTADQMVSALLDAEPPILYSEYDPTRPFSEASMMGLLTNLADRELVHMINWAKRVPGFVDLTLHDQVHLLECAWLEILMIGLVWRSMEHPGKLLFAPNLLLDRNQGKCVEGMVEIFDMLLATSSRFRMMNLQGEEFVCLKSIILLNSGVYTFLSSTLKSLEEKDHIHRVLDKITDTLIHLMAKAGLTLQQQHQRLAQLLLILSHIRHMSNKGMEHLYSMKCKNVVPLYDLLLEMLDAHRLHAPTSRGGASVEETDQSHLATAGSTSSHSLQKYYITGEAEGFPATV
Androgen receptor (Homo sapiens), sequence (P10275 whole entry, looked up): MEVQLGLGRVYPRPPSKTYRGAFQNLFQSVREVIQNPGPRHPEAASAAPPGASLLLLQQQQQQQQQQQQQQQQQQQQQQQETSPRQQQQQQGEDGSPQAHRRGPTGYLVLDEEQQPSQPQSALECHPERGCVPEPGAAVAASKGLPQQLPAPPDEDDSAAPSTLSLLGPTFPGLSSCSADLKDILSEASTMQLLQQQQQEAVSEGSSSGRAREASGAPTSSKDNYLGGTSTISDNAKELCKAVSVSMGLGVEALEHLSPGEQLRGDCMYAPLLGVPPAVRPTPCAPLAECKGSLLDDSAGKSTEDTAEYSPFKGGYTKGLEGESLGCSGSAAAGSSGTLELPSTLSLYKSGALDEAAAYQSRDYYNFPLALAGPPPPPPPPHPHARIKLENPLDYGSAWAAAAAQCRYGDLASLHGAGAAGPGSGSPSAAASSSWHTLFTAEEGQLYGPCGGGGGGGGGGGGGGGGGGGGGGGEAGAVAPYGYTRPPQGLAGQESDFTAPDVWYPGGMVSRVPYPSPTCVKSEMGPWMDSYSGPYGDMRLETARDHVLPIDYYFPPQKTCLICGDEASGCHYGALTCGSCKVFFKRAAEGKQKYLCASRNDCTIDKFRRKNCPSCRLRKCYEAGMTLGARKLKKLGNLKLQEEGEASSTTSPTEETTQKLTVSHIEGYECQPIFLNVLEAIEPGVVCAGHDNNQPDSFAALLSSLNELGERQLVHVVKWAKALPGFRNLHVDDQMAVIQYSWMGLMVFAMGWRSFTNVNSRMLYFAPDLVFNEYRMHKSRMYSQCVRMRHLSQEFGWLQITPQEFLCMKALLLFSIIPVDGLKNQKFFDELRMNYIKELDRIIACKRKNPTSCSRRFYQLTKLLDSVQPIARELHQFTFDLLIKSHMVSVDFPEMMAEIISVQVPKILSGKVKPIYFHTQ
Aromatase (Homo sapiens), sequence (P11511 whole entry, looked up): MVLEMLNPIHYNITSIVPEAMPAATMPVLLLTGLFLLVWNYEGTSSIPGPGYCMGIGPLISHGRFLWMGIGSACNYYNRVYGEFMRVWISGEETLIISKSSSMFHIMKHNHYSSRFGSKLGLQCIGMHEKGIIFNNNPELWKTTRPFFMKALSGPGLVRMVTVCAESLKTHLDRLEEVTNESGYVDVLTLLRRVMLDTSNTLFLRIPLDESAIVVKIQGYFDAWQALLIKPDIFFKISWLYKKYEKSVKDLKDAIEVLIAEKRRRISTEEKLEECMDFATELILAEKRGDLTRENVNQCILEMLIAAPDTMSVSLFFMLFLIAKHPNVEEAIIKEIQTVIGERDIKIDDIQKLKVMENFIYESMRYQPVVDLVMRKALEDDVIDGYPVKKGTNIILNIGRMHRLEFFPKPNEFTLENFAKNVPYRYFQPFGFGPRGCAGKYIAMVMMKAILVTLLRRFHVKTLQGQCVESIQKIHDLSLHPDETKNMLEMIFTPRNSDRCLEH

CC(C)(C)C1(CCc2ccc(Cl)cc2)CO1 (stereo not drawn)
not listed: [16] | [17] | [18] | [19] | [20]
inactive: all other assays above

CC[C@@H](CO)NCCN[C@@H](CC)CO
inactive: [1] | [2] | [16] | [3] | [4] | [9] | [13] | [14] | [15]

O=C(C(=O)c1ccco1)c1ccco1
not listed: [2]
inactive: all other assays above

CC(C)COC(=O)c1ccc(O)cc1
inactive: [1] | [2] | [17] | [3] | [4] | [6] | [7] | [9] | [13] | [14] | [15]

CCCCCc1ccco1
inactive: [1] | [4] | [7] | [9] | [13] | [14] | [15]
active: [2] 39.8 µM | [17] 44.7 µM | [16] 31.6 µM

CC1=CC[C@@]23C[C@@H]1C(C)(C)[C@@H]2CC[C@H]3C
inactive: [1] | [2] | [17] | [3] | [4] | [7] | [9] | [13] | [14] | [15]

Cc1ccc(N(CC2=NCCN2)c2cccc(O)c2)cc1
active: [2] 23.7 µM
not listed: [5] | [6] | [11] | [16] | [17] | [18] | [19] | [20]
inactive: all other assays above

CCCCCCCCCCCCCOS(=O)(=O)O
inactive: [1] | [2] | [19] | [4] | [20] | [5] | [7] | [9] | [13] | [14] | [15]

CCCCCCC(O)CCCCCCCCCCC(=O)OC (stereo not drawn)
active: [16] 68.6 µM
inactive: [1] | [2] | [4] | [5] | [6] | [7] | [9] | [13]

CCC(CO)(CO)[N+](=O)[O-]
not listed: [17] | [18] | [19] | [20]
inactive: all other assays above

Cc1cn([C@H]2C[C@H](F)[C@@H](CO)O2)c(=O)[nH]c1=O
not listed: [2]
inactive: all other assays above

O=CNNC=O
not listed: [3] | [17] | [18] | [19] | [20]
inactive: all other assays above

O=C(Oc1ccccc1)c1ccc2ccccc2c1O
active: [17] 54.5 µM | [16] 48.6 µM
not listed: [2] | [6] | [11] | [12]
inactive: all other assays above

Nc1ccc(NC(=O)c2ccc(N)cc2)cc1
active: [15] 54.5 µM
not listed: [14] | [16]
inactive: all other assays above

c1ccc(CCCc2ccncc2)cc1
active: [14] 30.6 µM
not listed: [17] | [18] | [19] | [20]
inactive: all other assays above

COc1ccc(-c2cc(=S)ss2)cc1
active: [2] 26.6 µM
inactive: [1] | [5] | [7] | [9] | [10] | [13] | [14]

Nc1ccc(S(=O)(=O)NCc2ccccc2)cc1
inactive: [1] | [2] | [16] | [3] | [5] | [6] | [7] | [9] | [13] | [14] | [15]

FC(F)(F)C(F)(F)C(F)(F)C(F)(F)CCI
active: [11] 27.9 µM
not listed: [3] | [6] | [7] | [17] | [18] | [19] | [20]
inactive: all other assays above

CC(=O)C(=O)CC(C)C
active: [11] 34.2 µM
not listed: [3] | [17] | [18] | [19] | [20]
inactive: all other assays above

CCC(CO)(CO)CO
not listed: [3] | [5] | [6] | [16] | [17]
inactive: all other assays above

COc1cc(NC(C)CCCN)c2ncccc2c1 (stereo not drawn)
active: [2] 11.4 µM | [16] 12.7 µM | [5] 11.4 µM | [13] 10.1 µM
inactive: [1] | [4] | [7] | [8] | [9] | [10] | [14] | [15]

O=C(NS(=O)(=O)/C=C/c1ccccc1)c1ccc(F)cc1Cl
not listed: [8] | [11] | [12] | [17] | [18] | [19] | [20]
inactive: all other assays above

CCN(CC)C(=O)/C(C#N)=C/c1cc(O)c(O)c([N+](=O)[O-])c1
not listed: [5] | [15] | [17] | [18]
inactive: all other assays above

COC1CCC=CO1 (stereo not drawn)
not listed: [10] | [15] | [17] | [18] | [19] | [20]
inactive: all other assays above

COC(=O)CC(C(C)=O)C(=O)OC (stereo not drawn)
not listed: [17]
inactive: all other assays above

CCN(CC)c1ccc(C(=C2C=CC(=[N+](CC)CC)C=C2)c2ccc(S(=O)(=O)O)cc2S(=O)(=O)[O-])cc1
active: [1] 21.9 µM | [3] 21.9 µM | [6] 19.3 µM | [9] 24.5 µM | [13] 30.6 µM | [14] 9.69 µM | [15] 19.3 µM
not listed: [2] | [8] | [10] | [11] | [12]
inactive: all other assays above

O=C1[C@@H]2[C@H]3CC[C@H](C3)[C@@H]2C(=O)N1CCCCN1CCN(c2ncccn2)CC1
not listed: [5] | [6] | [7] | [16] | [18] | [19] | [20]
inactive: all other assays above

CCCCC(CC)COS(=O)(=O)O (stereo not drawn)
not listed: [2] | [6] | [18] | [19] | [20]
inactive: all other assays above

[Cl][Nd]([Cl])[Cl]
not listed: [2] | [6] | [18] | [19] | [20]
inactive: all other assays above

O=C(CCS)OCC(COC(=O)CCS)(COC(=O)CCS)COC(=O)CCS
not listed: [2] | [3] | [15] | [18] | [19] | [20]
inactive: all other assays above

CNC1CCCN(c2c(F)cc3c(=O)c(C(=O)O)cn(C4CC4)c3c2OC)C1 (stereo not drawn)
not listed: [2] | [3] | [18] | [19] | [20]
inactive: all other assays above

O=C(/C=C/c1ccc([N+](=O)[O-])cc1)c1ccccc1
active: [6] 61.3 µM
not listed: [2] | [10] | [12] | [18] | [19] | [20]
inactive: all other assays above

CCC(=O)OCc1ccc(OC)cc1
inactive: [1] | [17] | [16] | [3] | [4] | [5] | [6] | [7] | [9] | [13]

Cc1c[nH]c2ccccc12
not listed: [2] | [8] | [10] | [11] | [12] | [18] | [19] | [20]
inactive: all other assays above

Cc1ccc2c(c1)CCCN2
not listed: [2] | [12] | [18] | [19] | [20]
inactive: all other assays above

CCCc1nc2c(C)cc(-c3nc4ccccc4n3C)cc2n1Cc1ccc(-c2ccccc2C(=O)O)cc1
not listed: [2] | [5] | [6] | [8] | [18] | [19] | [20]
inactive: all other assays above

COc1cc(C(C)=O)ccc1OCCCN1CCC(c2noc3cc(F)ccc23)CC1
active: [17] 18.8 µM | [16] 16.8 µM | [5] 21.1 µM | [6] 23.7 µM
not listed: [2] | [13] | [18] | [19] | [20]
inactive: all other assays above
